The source of these data is ChEMBL document CHEMBL3988442, “University of Dundee, Small-Polar-MMV Screening Library” (2021).

The campaign covered roughly 69,000 compounds. About 420 (0.61%) showed an effect of 50% or more. For the sample, strong results were picked, then their nearest neighbours and some compounds at random.

The test deals with T1, Histidine--tRNA ligase (Leishmania infantum) (UniProt A4I591).
T1 sequence (whole entry): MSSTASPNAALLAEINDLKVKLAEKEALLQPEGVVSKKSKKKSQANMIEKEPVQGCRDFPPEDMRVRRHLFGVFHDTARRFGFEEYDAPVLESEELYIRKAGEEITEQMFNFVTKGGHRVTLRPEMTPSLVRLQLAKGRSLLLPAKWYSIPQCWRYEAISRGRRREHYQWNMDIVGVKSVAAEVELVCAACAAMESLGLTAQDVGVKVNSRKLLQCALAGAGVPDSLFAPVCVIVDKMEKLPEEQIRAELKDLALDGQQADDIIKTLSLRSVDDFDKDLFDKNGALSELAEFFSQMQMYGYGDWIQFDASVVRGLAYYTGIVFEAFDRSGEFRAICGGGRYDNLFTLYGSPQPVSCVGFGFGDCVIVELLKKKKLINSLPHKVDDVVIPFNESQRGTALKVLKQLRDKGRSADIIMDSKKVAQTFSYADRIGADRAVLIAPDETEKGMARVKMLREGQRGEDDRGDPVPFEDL
The experiment in a line: Leishmania infantum Histidine tRNA synthetase (LdHisRS). It counts as functional. Also noted: scale not given: in the data most compounds retested in dose-response had high values. The conditions noted are these: 30 µM.
For `Cc1nc(C(=O)N2C[C@@H]3CN(S(C)(=O)=O)CCO[C@@H]3C2)cs1`, the Percent Effect came out at 8.77%.

With `O=C1CC(c2ccc(O)cc2)c2sc(C(=O)O)c(-c3ccccc3)c2N1` (configuration not stated), the Percent Effect amounted to 20.8%.

For `O=C([C@H]1C[C@@H]2CN(c3ncc(F)cn3)C[C@H]1O2)N1CCOCC1`, the Percent Effect was determined as 5.94%.

For the molecule `Cc1ncsc1CN1C[C@@H]2CN(S(C)(=O)=O)CCO[C@@H]2C1`, the Percent Effect was 20%.

Turning to `Cc1nc(CN2CC[C@@H]3O[C@@H](C(=O)N4CCOCC4)C[C@@H]32)cs1`, the Percent Effect is 17.4%.

Take `CC(=O)N1CCN(c2ccccc2CNc2cncc(C)c2)CC1`: the Percent Effect is 11%.

Consider `CNC(=O)CN1CC[C@H]2CN(C(=O)c3cccn3C)C[C@H]2C1`, for which the Percent Effect turned out to be 2.78%.

Take `O=C(NC1CCCC1)C1Cc2nc(-c3ccsc3)sc2N1CC1CC1` (configuration not stated): the Percent Effect came out at 23.6%.

Turning to `Cn1cc(NC(=O)N2CCC2c2ccccc2)ccc1=O` (configuration not stated), the Percent Effect came out at 108%.

Regarding `CC(=O)N1C[C@@H]2CC[C@H](C1)N(C(=O)CCc1n[nH]c3c1CCCC3)C2`, the Percent Effect turned out to be 17.7%.

As for `CC(=O)N1CCN(C(=O)CNc2ccc3sccc3c2)CC1`, the Percent Effect was 27.2%.

With `COc1ccsc1C(=O)NCCNc1ccccc1`, the Percent Effect worked out at 11.7%.

For `c1cnc(N2CCO[C@H]3CN(Cc4csnn4)C[C@H]32)cn1`, the Percent Effect stood at 26.3%.

`Cc1nn(C)c(=O)c2nn(-c3ccc(Cl)cc3)c(C)c12`: the Percent Effect was found to be 5.5%.

Turning to `Cc1cs/c(=N/C(=O)c2csc(NCC(C)C)n2)[nH]1`, the Percent Effect turned out to be 75.3%.

For the molecule `CC(=O)c1c(C)nn(CC(=O)Nc2ccc(F)cc2)c1C`, the Percent Effect is 15.7%.

As to `CNc1nc2c(s1)C(c1ccc(Cl)cc1Cl)CC(=O)N2` (configuration not stated), the Percent Effect amounted to 62.5%.

`COC(=O)CN1N=C(C(=O)N2CCCC2)S(=O)(=O)c2ccccc21`: the Percent Effect amounted to 12.2%.

Turning to `N#Cc1c(SCCN2CCCCCC2)sc2c(O)cc(O)nc12`, the Percent Effect is 24.7%.

Consider `NC(=O)N1CC[C@@H]2O[C@@H](COCC(=O)N3CCCC3)CC[C@@H]21`, for which the Percent Effect was found to be 0%.

On to `CNC(=O)CN1CC[C@H]2CN(C(=O)c3ccc(C)cc3)C[C@H]2C1`, for which the Percent Effect was 9.72%.

Turning to `CN(C)CCO[C@H]1CN(C(=O)c2ccc3c(c2)OCO3)[C@@H]2COC[C@H]12`, the Percent Effect turned out to be 13.7%.

Take `CCNc1cc(N2CCN(C(=O)c3ccc(OC)cc3)CC2)nc(C)n1`: the Percent Effect is 2.4%.

Regarding `COc1ncccc1CN1C[C@@H]2COC[C@]2(COc2ccccn2)C1`, the Percent Effect was determined as 7.69%.

As to `O=C(C1CCOCC1)N1CCO[C@H]2[C@H](Oc3ccccn3)CC[C@@H]21`, the Percent Effect amounted to -1%.

With `O=C(NCC1(O)CCC1)c1c(O)cc(F)cc1F`, the Percent Effect is -2.17%.

`Cn1cnc2c1CCN(Cc1nc(COc3ccc(F)cc3)no1)C2`: the Percent Effect is -98.5%.

As to `O=C(c1ccco1)N1C[C@H]2CCCN(Cc3ccoc3)[C@H]2C1`, the Percent Effect was 16.4%.

As for `Cc1cc(C)n(CC(=O)N2C[C@@H]3CC[C@H](C2)N(CC2CCC2)C3)c(=O)n1`, the Percent Effect stood at 57.1%.

Turning to `c1cnc(N2CCO[C@H]3[C@H](OCC4CC4)CC[C@@H]32)nc1`, the Percent Effect came out at 8.11%.

`CN1[C@H](CN2CCCC2)C[C@@H]2CN(C(=O)c3ccsc3)CC[C@@H]21`: the Percent Effect is 0.917%.

`O=C1OCCN1CC(=O)N1C[C@H]2CC[C@@H]1CN(Cc1cscn1)C2`: the Percent Effect was determined as -18.2%.

On to `CCOc1ccc2[nH]c(=O)c(CN3CCCC3c3ccccn3)cc2c1` (configuration not stated), for which the Percent Effect turned out to be 53%.

As for `O=C1N(c2cccc(F)c2)Cc2nc(=O)n(Cc3ccccc3Cl)n21`, the Percent Effect stood at 12%.

Consider `CCS(=O)(=O)N1CCO[C@H]2[C@H](OCC3CCCC3)CC[C@@H]21`, for which the Percent Effect amounted to 20.8%.

Consider `CC(=O)N1[C@H](Cn2cncn2)C[C@@H]2CN(Cc3cccnc3)CC[C@@H]21`, for which the Percent Effect is 13.9%.

Consider `CNC(=O)[C@@]12CCO[C@@H]1CCN(S(=O)(=O)c1cc(C)cc(C)c1)C2`, for which the Percent Effect came out at 13%.

Turning to `COc1ccc(C)cc1CN1CCC(c2cc3ncccc3cn2)CC1`, the Percent Effect came out at 60.6%.

`CN1CCN(C(=O)[C@H]2C[C@@H]3CCN(c4ncc(F)cn4)C[C@@H]3O2)CC1`: the Percent Effect stood at 7.55%.

Take `CCCOCC1CCN(C(=O)Cn2ncc(N3CCCC3)cc2=O)C1` (configuration not stated): the Percent Effect came to -3.8%.

Consider `Cn1cc(Br)cc(NC(=O)Cc2cccs2)c1=O`, for which the Percent Effect was 34%.

On to `CN(C)C(=O)CN1CCCC1c1cccc(Cc2ccccc2F)n1` (configuration not stated), for which the Percent Effect is 55.7%.

As for `CC(C(=O)Nc1ccc(Cl)cn1)N1CCc2nn(C)c(=O)cc2C1` (configuration not stated), the Percent Effect came to 102%.

With `CN1[C@H]2CC[C@@H]1CN(C(=O)c1nnc3n1CCCC3)CC2`, the Percent Effect is 8.89%.

For `COc1ccc(CN2C[C@@H]3COC[C@@H](N4CCN(C)CC4)[C@@H]3C2)cc1`, the Percent Effect worked out at 17%.

With `CN(C)[C@H]1COC[C@@H]2CN(Cc3ccc4c(c3)OCO4)C[C@@H]21`, the Percent Effect came to 16.2%.

As for `CCC1=NN2C(=N)/C(=C\c3cccn3-c3ccc(Br)cc3)C(=O)N=C2S1`, the Percent Effect was 11%.

Turning to `Cn1ccc(NC(=O)Cc2cccc(F)c2)n1`, the Percent Effect is 15.4%.

For the molecule `O=C1CC(c2ccc(C(=O)O)cc2)c2ncn(-c3ccccc3F)c2N1` (configuration not stated), the Percent Effect was determined as 51.7%.

On to `CN(C)C(=O)N1C[C@@H](C(=O)NCc2ccco2)C[C@H]2OCC[C@H]21`, for which the Percent Effect stood at 0%.

On to `Fc1ccc(N2CCC3(CC2)CC(OCc2cccnc2)CO3)cc1` (configuration not stated), for which the Percent Effect amounted to 56.1%.

With `CCn1cc(CNc2ccc3nccnc3c2)cn1`, the Percent Effect was 90.9%.

For `Cc1cc(=O)n(CC(=O)Nc2cccc(Cl)c2)nc1C`, the Percent Effect was determined as 2.4%.

For the molecule `Cc1cc(CNc2ccc(C(F)(F)F)cc2)no1`, the Percent Effect is 17%.

For `COc1cccc(OCC(=O)Nc2cc(C)cnc2OC)c1`, the Percent Effect stood at -3.17%.

Take `CCN1CC[C@@]2(C(=O)N(C)C)CCN(C(=O)NC(C)C)CC[C@@H]12`: the Percent Effect was found to be 15.5%.

With `CN(C(=O)CN1CCc2nn(C)c(=O)cc2C1)c1nccs1`, the Percent Effect is 65.9%.
